From PubChem BioAssay (NCI)
About 79,000 compounds went through this panel and 15% of them were active in at least one assay; those are over-represented in the sample as a whole. Values without a mark were called inactive. Active and inactive are the calls of the source. Rule as the data show it: active = growth inhibition above about 70%; inactive = the rest.

Key:
[1] = NCI Yeast Anticancer Drug Screen. Data for the rad50 strain (AID 155);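 also: 0% = growth of vehicle-only cultures of the same strain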; conditions: S. cerevisiae rad50 strain growth inhibition; at 50.0 µM; active compounds read high
Method in brief: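 Relative growth inhibition (compound vs vehicle) was measured in yeast with a defined repair-gene alteration.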

[2] = NCI Yeast Anticancer Drug Screen. Data for the mec2-1 strain (AID 157); conditions: S. cerevisiae mec2-1 strain, at 50.0 µM, active compounds read high
Method in brief: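 Cells of the genetically defined mec2-1 yeast strain are incubated with test compound. Inhibition of growth is calculated against vehicle-treated controls.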

[3] = NCI Yeast Anticancer Drug Screen. Data for the sgs1 mgt1 strain (AID 161);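 also: 0% = growth of cultures given vehicle only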; conditions: S. cerevisiae sgs1 mgt1 strain, at 50.0 µM, active compounds read high
Method in brief: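 Read-out: growth inhibition vs vehicle controls. Cells: mutant yeast strain deficient in DNA damage repair.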

[4] = NCI Yeast Anticancer Drug Screen. Data for the cln2 rad14 strain (AID 165);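 also: 0% = growth equal to vehicle treated cultures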; conditions: S. cerevisiae cln2 rad14 strain, at 50.0 µM, active compounds read high
Method in brief: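 The screen exposed genetically defined yeast (cln2 rad14) to test compounds and scored growth inhibition relative to vehicle-treated controls.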

[5] = NCI Yeast Anticancer Drug Screen. Data for the bub3 strain (AID 167); conditions: S. cerevisiae bub3 mutant strain, at 50.0 µM, active compounds read high
Method in brief: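 Screening used yeast with an engineered genetic alteration affecting cell cycle control. Compound-exposed cultures were compared with vehicle cultures, and reduced growth was taken as inhibition.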

[6] = NCI Yeast Anticancer Drug Screen. Data for the mlh1 rad18 strain (AID 175); conditions: S. cerevisiae mlh1 rad18 strain growth inhibition; at 50.0 µM; active compounds read high
Method in brief: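 Compound-treated yeast growth, normalised to vehicle controls. Strain bears defined DNA repair mutations.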

Row | Compound | growth inhibition [1] | growth inhibition [2] | growth inhibition [3] | growth inhibition [4] | growth inhibition [5] | growth inhibition [6]
1 | N#Cc1ccccn1 | 13.1% | -30.7% | 12.7% | -6.95% | 3.5% | 5.9%
2 | CC1(C(=O)O)OC1c1ccccc1 (stereo not drawn) | 4.2% | 1.2% | 6.85% | -11.7% | 10.2% | -7.7%
3 | CCN(CC)CCn1ccc2ccccc21 | -11.4% | -18.4% | -9.85% | 17.3% | -27.1% | -5.95%
4 | Clc1ccc(NC2=NCCS2)cc1Cl | -9% | -22.8% | 41.4% | -7.55% | -3.05% | 10.9%
5 | O=C(COc1cccc(Cl)c1)NCc1ccccc1NC(=O)c1ccc(S(=O)(=O)F)cc1 | 95.2% (active) | 84.3% (active) | 95.2% (active) | 89.9% (active) | 90.5% (active) | 95.8% (active)
6 | Cc1cccc(C#N)c1 | 3.55% | -26.1% | 1.2% | -1.4% | -7% | -0.05%
7 | CC1OC(OC2CCC3(C=O)C4CCC5(C)C(C6=CC(=O)OC6)CCC5(O)C4CCC3(O)C2)C(O)C(O)C1O (stereo not drawn) | 14.3% | -8.35% | -5.65% | 13.5% | -9.15% | -4.3%
8 | CCCC(=O)[O-].N.N.N.N.N.[Co+3].[O-][Cl+3]([O-])([O-])[O-] | -23.8% | -2.3% | -41% | 8% | 1.7% | -21.9%
9 | O=C(O)C(O)CO.[Pb] (stereo not drawn) | -1.95% | 0.35% | -2.5% | 12.4% | -15.7% | 9.85%
10 | O=C(Nc1ccc(S(=O)(=O)F)cc1)c1ccc2ccccc2c1O | 9.85% | 31.8% | 32.5% | 2.15% | 27.9% | 25.4%
11 | COC(c1ccccc1)(c1ccccc1)C1C(c2ccccc2)N1C1CCCCC1 (stereo not drawn) | 46.1% | -5.3% | 43.5% | -1.3% | -5.1% | 22.8%
12 | NC(=O)C1(Br)CCCCC1 | -11.8% | -18.9% | -10.5% | -7.25% | 8.45% | -3.55%
13 | Cc1nc2ccccc2c(=O)n1-c1ccccc1Br | 7.35% | -13.7% | -6.7% | 12.4% | 10.2% | 2.2%
14 | O=C(c1ccccc1)P(C(=O)c1ccccc1)C(=O)c1ccccc1 | 10.9% | -5.7% | 8.2% | -75.7% | -0.05% | -5.1%
15 | O=C(NN=C1CCN(Cc2ccccc2)CC1)C(O)(c1ccccc1)c1ccccc1 | -13.6% | -5.5% | 13.8% | -8.5% | -14% | -0.65%
16 | Cn1nnnc1NC#N | -9.15% | 4.85% | 1% | 6.7% | 23.4% | -4.25%
17 | CCOC(=O)C(CC)(CC)C(=O)OCC | -18.9% | -2.3% | -29.6% | -38% | -12.4% | 4%
18 | C[Si](C)(C)CS(=O)[O-].[C-]#[O+].[C-]#[O+].[Fe+6].[c-]1[c-][c-][cH-][c-]1 | 0.1% | 8.8% | 20.7% | -12.2% | -3.85% | 6.65%
19 | C[n+]1ccc2ccccc2c1-c1c2ccccc2cc[n+]1C | 27.4% | 3.65% | -2.55% | 18.9% | 3% | 6.05%

Row | Compound | growth inhibition [1] | growth inhibition [2] | growth inhibition [3] | growth inhibition [4] | growth inhibition [5] | growth inhibition [6]
20 | [Fe+2].[c-]1[c-][c-][cH-][c-]1.[c-]1[c-][c-][cH-][c-]1.c1cc[c]([Pb]([c]2ccccc2)[c]2ccccc2)cc1 | 66.5% | 85% (active) | 83.9% (active) | 65.5% | 78.3% (active) | 87.8% (active)
21 | O=C(O)CCc1ccc(NP(=O)(Oc2ccccc2)N(CCCl)CCCl)cc1 (stereo not drawn) | 8.05% | 6.65% | 15.1% | 14.7% | 2.3% | -20.2%
22 | CN(C)c1ccc(NP(=O)(Nc2ccc(N(C)C)cc2)N(CCCl)CCCl)cc1 | 24.2% | 2.1% | 11% | 5.8% | 12.2% | 7.6%
23 | COc1ccc([As]=O)cc1N (stereo not drawn) | 4.8% | 18.1% | 8.75% | 7.25% | -7.45% | -10.5%
24 | CCCCCCNP(=O)(OCC)OCC | -6% | -36.9% | 5.3% | 6.8% | -41.8% | 12.3%
25 | Cc1cc(S(=O)(=O)F)ccc1NC(=O)/C=C/c1ccc([N+](=O)[O-])cc1 | 8.95% | 4% | 0.75% | 0.55% | 21.4% | -8.15%
26 | CCN1CCc2cc(OC)c(OC)cc2C1 | 0.15% | 4.7% | 6.45% | -25.9% | -0.6% | 3.5%
27 | CC1(C)C(=O)/C(=N\O)C[C@@]2(C)C1=CC[C@@H]1[C@@H]2CC[C@]2(C)C(=O)/C(=N/O)C[C@@H]12 | 1.55% | -5.25% | -0.05% | -45.1% | -1% | -12.1%
28 | COc1cc([As](=O)(O)O)c(OC)cc1N | -9.7% | 6.6% | -0.9% | -55.7% | 5.5% | -17.1%
29 | Cc1ccc(N)cc1 | 2.1% | -2.55% | -7.2% | -1.1% | 9.4% | 1.3%
30 | CCN(CC)[P+](C1=C(Cl)C(=O)C(Cl)=C(Cl)C1=O)(N(CC)CC)N(CC)CC | 1.25% | -12% | -6.6% | -19.5% | 8.45% | -17.5%
31 | CC1OC(O[C@@H]2C=C3CC[C@@H]4[C@H](CC[C@]5(C)[C@@H](c6ccc(=O)oc6)CC[C@]45O)[C@@]3(C)CC2)C(O)C(OC2OC(CO)C(O)C(O)C2O)C1O (stereo partly drawn) | 25.7% | 5.65% | -1.6% | 10.8% | 14.1% | 8.6%
32 | ClCc1nc(-c2ccco2)no1 | 6.1% | 51.2% | 20.6% | -42.5% | 4.55% | 29.9%
33 | CC1CN1P(=O)(N1CCc2ccccc21)N1CC1C (stereo not drawn) | -21.8% | -7.9% | -5.6% | -24.7% | 5.9% | 0.85%
34 | COc1ccc2c(c1)[C@@]13CCCC[C@H]1[C@@H](C2)N(C)CC3=O | 41.5% | 26.9% | -14.3% | 9.65% | 3% | -48%
35 | O=P(N1CCCCCC1)(N1CC1)N1CC1 | -2.15% | 11% | -11.4% | 3.95% | -3.25% | 6.35%
36 | N#CCCO | -7.35% | 5.05% | 0.55% | -6.9% | -3.7% | -6.2%
37 | C[N+]1(C)CCCC1c1cccnc1 (stereo not drawn) | 42.8% | 7.35% | -2.45% | -15.2% | 14.4% | 29.9%
38 | CCOC(=O)C1C(C=C(C)C)C1(C)C (stereo not drawn) | -14.3% | -17.4% | -8.8% | -10.8% | -16.6% | -3.95%
